Data reported in article PMC8384837, “Expanding the binding specificity for RNA recognition by a PUF domain”.

Key:
Assay in all cases: yeast three-hybrid, YBZ-1, SC-Leu-His + 0.5 mM 3-AT, 4 days
Conditions in all cases: tags: N-Gal4 AD-HA kept; label: inside an RPR1-promoter hybrid RNA with tandem MS2 sites; ssRNA
PUM1 PUF domain R3-WWG = PUM1 PUF domain R3-WWG (Homo sapiens, UniProt Q14671 828-1176, C935W;R936W;Q939G)
Procedure, shortened: (§1)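 Repeat regions from input (SC-Leu) and selection (SC-Leu-His + 0.5 mM 3-AT) plates were PCR-amplified and Illumina-sequenced after four days of growth. The cells were strain YBZ-1 with a LexA–MS2 coat fusion and a HIS3 reporter, co-expressing Pumilio-1 PUF domain libraries and matching RNA elements from a centromeric plasmid. The interaction score is the log change in variant frequency from input to selection, taken in log2 with a pseudocount of 1 for absent variants.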

PUM1 PUF domain R6-IWR = target: T1, PUM1 PUF domain R6-IWR (Homo sapiens, UniProt Q14671 828-1176, N1043I;Y1044W;Q1047R)
T1 sequence: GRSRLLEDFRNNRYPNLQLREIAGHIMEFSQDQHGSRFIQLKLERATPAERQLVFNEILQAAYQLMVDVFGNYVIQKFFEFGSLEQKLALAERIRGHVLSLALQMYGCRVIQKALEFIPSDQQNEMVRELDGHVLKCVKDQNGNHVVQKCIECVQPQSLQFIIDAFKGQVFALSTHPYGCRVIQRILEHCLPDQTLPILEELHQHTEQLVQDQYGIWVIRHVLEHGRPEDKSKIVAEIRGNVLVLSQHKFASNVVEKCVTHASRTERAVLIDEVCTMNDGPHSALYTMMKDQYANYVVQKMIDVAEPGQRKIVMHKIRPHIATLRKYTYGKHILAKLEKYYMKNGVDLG
Procedure, shortened: as §1

PUM1 PUF domain R5-RAC = PUM1 PUF domain R5-RAC (Homo sapiens, UniProt Q14671 828-1176, C1007R;R1008A;Q1011C)
Procedure, shortened: as §1

PUM1 PUF domain R4-DYR = PUM1 PUF domain R4-DYR (Homo sapiens, UniProt Q14671 828-1176, N971D;H972Y;Q975R)
Procedure, shortened: as §1

PUM1 PUF domain R4-GWW = PUM1 PUF domain R4-GWW (Homo sapiens, UniProt Q14671 828-1176, N971G;H972W;Q975W)
Procedure, shortened: as §1

PUM1 PUF domain R4-CYP = PUM1 PUF domain R4-CYP (Homo sapiens, UniProt Q14671 828-1176, N971C;H972Y;Q975P)
Procedure, shortened: as §1

PUM1 PUF domain R4-RNY = PUM1 PUF domain R4-RNY (Homo sapiens, UniProt Q14671 828-1176, N971R;H972N;Q975Y)
Procedure, shortened: as §1

PUM1 PUF domain R4-SWP = PUM1 PUF domain R4-SWP (Homo sapiens, UniProt Q14671 828-1176, N971S;H972W;Q975P)
Procedure, shortened: as §1

PUM1 PUF domain R3-RCN = PUM1 PUF domain R3-RCN (Homo sapiens, UniProt Q14671 828-1176, C935R;R936C;Q939N)
Procedure, shortened: as §1

PUM1 PUF domain R5-HRL = PUM1 PUF domain R5-HRL (Homo sapiens, UniProt Q14671 828-1176, C1007H;Q1011L)
Procedure, shortened: as §1

PUM1 PUF domain R5-KGS = PUM1 PUF domain R5-KGS (Homo sapiens, UniProt Q14671 828-1176, C1007K;R1008G;Q1011S)
Procedure, shortened: as §1

PUM1 PUF domain R5-SIS = PUM1 PUF domain R5-SIS (Homo sapiens, UniProt Q14671 828-1176, C1007S;R1008I;Q1011S)
Procedure, shortened: as §1

PUM1 PUF domain R5-QCS = PUM1 PUF domain R5-QCS (Homo sapiens, UniProt Q14671 828-1176, C1007Q;R1008C;Q1011S)
Procedure, shortened: as §1

PUM1 PUF domain R1-MVR = PUM1 PUF domain R1-MVR (Homo sapiens, UniProt Q14671 828-1176, S863M;R864V;Q867R)
Procedure, shortened: as §1

PUM1 PUF domain R1-ARR = PUM1 PUF domain R1-ARR (Homo sapiens, UniProt Q14671 828-1176, S863A;Q867R)
Procedure, shortened: as §1

PUM1 PUF domain R4-SNR = PUM1 PUF domain R4-SNR (Homo sapiens, UniProt Q14671 828-1176, N971S;H972N;Q975R)
Procedure, shortened: as §1

PUM1 PUF domain R4-NWP = PUM1 PUF domain R4-NWP (Homo sapiens, UniProt Q14671 828-1176, H972W;Q975P)
Procedure, shortened: as §1

PUM1 PUF domain R4-EYI = PUM1 PUF domain R4-EYI (Homo sapiens, UniProt Q14671 828-1176, N971E;H972Y;Q975I)
Procedure, shortened: as §1

PUM1 PUF domain R5-SPC = PUM1 PUF domain R5-SPC (Homo sapiens, UniProt Q14671 828-1176, C1007S;R1008P;Q1011C)
Procedure, shortened: as §1

PUM1 PUF domain R5-MHA = PUM1 PUF domain R5-MHA (Homo sapiens, UniProt Q14671 828-1176, C1007M;R1008H;Q1011A)
Procedure, shortened: as §1

GGCUAGAACUAGUGGAUCCCCCGGCGCCCGGCGGCUCGAGCCCGGGUAAGUGUAAGUAGUCUGCAUGCCGCCGGGCGCCAUGCCUGCAGGUCGACUCUAGAAAACAUG
binding signal (PUM1 PUF domain R3-WWG): 4.28 log2 enrichment (interaction score)

GGCUAGAACUAGUGGAUCCCCCGGCGCCCGGCGGCUCGAGCCCGGGUAAGUGUAAAUAGUCUGCAUGCCGCCGGGCGCCAUGCCUGCAGGUCGACUCUAGAAAACAUG
binding signal (PUM1 PUF domain R6-IWR): 6.32 log2 enrichment (interaction score)
binding signal (PUM1 PUF domain R5-RAC): 0.59 log2 enrichment (interaction score)
binding signal (PUM1 PUF domain R4-DYR): 1.4 log2 enrichment (interaction score)
binding signal (PUM1 PUF domain R4-GWW): 3.18 log2 enrichment (interaction score)
binding signal (PUM1 PUF domain R4-CYP): 5.36 log2 enrichment (interaction score)
binding signal (PUM1 PUF domain R4-RNY): 3.7 log2 enrichment (interaction score)
binding signal (PUM1 PUF domain R4-SWP): 5.57 log2 enrichment (interaction score)

GGCUAGAACUAGUGGAUCCCCCGGCGCCCGGCGGCUCGAGCCCGGGUAAGUGUAAUUAGUCUGCAUGCCGCCGGGCGCCAUGCCUGCAGGUCGACUCUAGAAAACAUG
binding signal (PUM1 PUF domain R3-WWG): 4.2 log2 enrichment (interaction score)
binding signal (PUM1 PUF domain R3-RCN): 2.71 log2 enrichment (interaction score)

GGCUAGAACUAGUGGAUCCCCCGGCGCCCGGCGGCUCGAGCCCGGGUAAGUGUCAAUAGUCUGCAUGCCGCCGGGCGCCAUGCCUGCAGGUCGACUCUAGAAAACAUG
binding signal (PUM1 PUF domain R5-RAC): 3.54 log2 enrichment (interaction score)
binding signal (PUM1 PUF domain R5-HRL): 2.78 log2 enrichment (interaction score)
binding signal (PUM1 PUF domain R5-KGS): 4.66 log2 enrichment (interaction score)

GGCUAGAACUAGUGGAUCCCCCGGCGCCCGGCGGCUCGAGCCCGGGUAAGUGUGAAUAGUCUGCAUGCCGCCGGGCGCCAUGCCUGCAGGUCGACUCUAGAAAACAUG
binding signal (PUM1 PUF domain R5-SIS): 3.76 log2 enrichment (interaction score)
binding signal (PUM1 PUF domain R5-QCS): 3.56 log2 enrichment (interaction score)

GGCUAGAACUAGUGGAUCCCCCGGCGCCCGGCGGCUCGAGCCCGGGUAAGUGUAAAUUGUCUGCAUGCCGCCGGGCGCCAUGCCUGCAGGUCGACUCUAGAAAACAUG
binding signal (PUM1 PUF domain R1-MVR): 1.71 log2 enrichment (interaction score)
binding signal (PUM1 PUF domain R1-ARR): 1.97 log2 enrichment (interaction score)

GGCUAGAACUAGUGGAUCCCCCGGCGCCCGGCGGCUCGAGCCCGGGUAAGUGUACAUAGUCUGCAUGCCGCCGGGCGCCAUGCCUGCAGGUCGACUCUAGAAAACAUG
binding signal (PUM1 PUF domain R4-DYR): 6.53 log2 enrichment (interaction score)
binding signal (PUM1 PUF domain R4-GWW): 0.85 log2 enrichment (interaction score)
binding signal (PUM1 PUF domain R4-CYP): 6.17 log2 enrichment (interaction score)
binding signal (PUM1 PUF domain R4-SNR): 2.06 log2 enrichment (interaction score)

GGCUAGAACUAGUGGAUCCCCCGGCGCCCGGCGGCUCGAGCCCGGGUAAGUGAAAAUAGUCUGCAUGCCGCCGGGCGCCAUGCCUGCAGGUCGACUCUAGAAAACAUG
binding signal (PUM1 PUF domain R6-IWR): 1.61 log2 enrichment (interaction score)

GGCUAGAACUAGUGGAUCCCCCGGCGCCCGGCGGCUCGAGCCCGGGUAAGUGUAUAUAGUCUGCAUGCCGCCGGGCGCCAUGCCUGCAGGUCGACUCUAGAAAACAUG
binding signal (PUM1 PUF domain R4-NWP): 2.37 log2 enrichment (interaction score)
binding signal (PUM1 PUF domain R4-DYR): 6.18 log2 enrichment (interaction score)
binding signal (PUM1 PUF domain R4-EYI): 3.01 log2 enrichment (interaction score)
binding signal (PUM1 PUF domain R4-SNR): 2.9 log2 enrichment (interaction score)
binding signal (PUM1 PUF domain R4-SWP): 5.26 log2 enrichment (interaction score)

GGCUAGAACUAGUGGAUCCCCCGGCGCCCGGCGGCUCGAGCCCGGGUAAGUGUAAAUCGUCUGCAUGCCGCCGGGCGCCAUGCCUGCAGGUCGACUCUAGAAAACAUG
binding signal (PUM1 PUF domain R1-MVR): 2.85 log2 enrichment (interaction score)
binding signal (PUM1 PUF domain R1-ARR): 2.95 log2 enrichment (interaction score)

GGCUAGAACUAGUGGAUCCCCCGGCGCCCGGCGGCUCGAGCCCGGGUAAGUGUAAAUGGUCUGCAUGCCGCCGGGCGCCAUGCCUGCAGGUCGACUCUAGAAAACAUG
binding signal (PUM1 PUF domain R1-ARR): 0.69 log2 enrichment (interaction score)

GGCUAGAACUAGUGGAUCCCCCGGCGCCCGGCGGCUCGAGCCCGGGUAAGUGUUAAUAGUCUGCAUGCCGCCGGGCGCCAUGCCUGCAGGUCGACUCUAGAAAACAUG
binding signal (PUM1 PUF domain R5-HRL): 4.98 log2 enrichment (interaction score)
binding signal (PUM1 PUF domain R5-SPC): 2.48 log2 enrichment (interaction score)
binding signal (PUM1 PUF domain R5-MHA): 4.69 log2 enrichment (interaction score)
binding signal (PUM1 PUF domain R5-QCS): 0.61 log2 enrichment (interaction score)
